# Reference: PubChem BioAssay (Tox21)
# Results filed as inconclusive are left out. A call without a number means that no potency is given here. The source made the active and inactive calls. The call rests on the fitted dose curve; in most records, active means well fitted inhibition curve with a large enough effect in the repeat runs; inconclusive means weak or mixed curves; inactive means flat fitted curve, though single readings scatter.
# Biological target: Luciferin 4-monooxygenase (Photinus pyralis) (UniProt P08659)
# Sequence (P08659 whole entry, looked up): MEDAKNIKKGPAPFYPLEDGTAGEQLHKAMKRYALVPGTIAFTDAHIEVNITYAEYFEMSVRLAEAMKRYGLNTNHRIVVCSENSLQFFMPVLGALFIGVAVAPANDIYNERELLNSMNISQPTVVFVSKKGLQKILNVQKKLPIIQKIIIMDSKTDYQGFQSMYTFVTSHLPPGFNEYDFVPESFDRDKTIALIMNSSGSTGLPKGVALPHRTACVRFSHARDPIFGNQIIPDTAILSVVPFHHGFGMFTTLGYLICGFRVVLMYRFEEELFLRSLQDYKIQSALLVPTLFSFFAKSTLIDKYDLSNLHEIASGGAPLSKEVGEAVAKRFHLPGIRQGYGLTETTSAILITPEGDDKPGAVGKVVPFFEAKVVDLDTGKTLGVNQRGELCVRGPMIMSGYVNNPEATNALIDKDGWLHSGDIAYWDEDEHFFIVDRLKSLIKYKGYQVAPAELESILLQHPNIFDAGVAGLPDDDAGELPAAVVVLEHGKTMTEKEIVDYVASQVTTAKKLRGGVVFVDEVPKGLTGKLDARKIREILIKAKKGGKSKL
# Assay: qHTS assay to identify small molecule inhibitors of firefly luciferase (AID 1224835); further: nearly all actives have a fitted effect of over 25% in size
# Conditions: purified P. pyralis luciferase, luminescence inhibition; series mostly up to 115 µM
# Summary of the method: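 Inhibition of purified Photinus luciferase is measured by luminescence. Substrate levels (D-luciferin, ATP) sit at their KM values. Each compound is tested in a concentration series.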
# Potency means the concentration at half of the fitted maximal effect.
SMILES,Potency,"activity change, negative = inhibition"
O=C(CS)OCCOC(=O)CS,inactive,
CN1CCN(c2c(F)cc3c(=O)c(C(=O)O)cn4c3c2OCN4C)CC1,,2.58% [at 23.6 µM] (inactive)
Cc1cc(O)c(C(C)C)cc1Cl,inactive,
O=C(C(=O)c1ccccc1)c1ccccc1,inactive,
O=C(CCC1CCN(Cc2ccccc2)CC1)c1ccc2c(c1)NCCCC2,inactive,
CCOC(=O)N1CCC(n2c(=O)[nH]c3cc(Cl)ccc32)CC1,inactive,
O=C(CCCCCCC(=O)Nc1ccccc1)NO,inactive,
CCOC(=O)c1ccccc1OC,inactive,
CC(C)CCCC(=O)O,inactive,
CCC(C(=O)OCCOCCN(CC)CC)c1ccccc1 (configuration not stated),inactive,
CCCCC(=O)O[C@]1(C(=O)CO)CC[C@H]2[C@@H]3CCC4=CC(=O)CC[C@]4(C)[C@H]3[C@@H](O)C[C@@]21C,inactive,
O=C(O)c1ccccc1NCCc1ccccc1,27.5 µM (active),
CCOC(=N)CC(=O)OCC,inactive,
COc1cc2[nH]c(=O)[nH]c(=O)c2cc1OC,inactive,
CC[C@@H]([C@H](C)O)n1ncn(-c2ccc(N3CCN(c4ccc(OC[C@@H]5CO[C@@](Cn6cncn6)(c6ccc(F)cc6F)C5)cc4)CC3)cc2)c1=O,inactive,
CCC(C)(C)C1CCC(O)CC1 (configuration not stated),79.6 µM (active),

SMILES,Potency,"activity change, negative = inhibition"
Cc1nc2ccccn2c(=O)c1CCN1CCC(C(=O)c2ccc(F)cc2)CC1,inactive,
O=C(O)c1cccc(O)c1,inactive,
O=C1OCCN1/N=C/c1ccc([N+](=O)[O-])o1,inactive,
CC(C)C(OC(=O)c1ccccc1)C(C)(C)COC(=O)c1ccccc1 (configuration not stated),inactive,
CC(C)CCCCCCOC(=O)CCCCC(=O)OCCCCCCC(C)C,inactive,
C[C@@H]1C[C@H]2[C@@H]3CCC4=CC(=O)C=C[C@]4(C)[C@@]3(F)[C@@H](O)C[C@]2(C)[C@H]1C(=O)CO,inactive,
CC1(C)C2=CCCC(C)(C)[C@]23CC[C@H]1C3,inactive,
CNC(=S)NC,inactive,
Cc1cc(C(=C2C=CC(=Nc3ccc(S(=O)(=O)O)cc3S(=O)(=O)O)C=C2)c2ccc(Nc3ccc(S(=O)(=O)O)cc3)cc2)ccc1N,23.2 µM (active),
COc1cc2c(N3CCN(C(=O)Nc4ccc(OC(C)C)cc4)CC3)ncnc2cc1OCCCN1CCCCC1,inactive,
Nc1nc(Cl)nc2c1ncn2[C@@H]1O[C@H](CO)[C@@H](O)[C@@H]1F,inactive,
COC(=O)[C@@H]1CC2=CC(=O)CC[C@]2(C)[C@@]23O[C@@H]2C[C@@]2(C)[C@@H](CC[C@@]24CCC(=O)O4)[C@H]13,inactive,
CCCCN(CCCC)CCCOC(=O)c1ccc(N)cc1,inactive,
C=CC(C)(O)CCCC(C)CCCC(C)CCCC(C)C (configuration not stated),inactive,
COCc1c(C(C)C)nc(C(C)C)c(/C=C/[C@@H](O)C[C@@H](O)CC(=O)O)c1-c1ccc(F)cc1,inactive,
NC(=O)Nc1ccc(Cl)c(Cl)c1,inactive,
